Reference: PubChem BioAssay AID1259343 (VanderVen Lab, College of Veterinary Medicine, Cornell …, 2017)
Out of some 6,200 compounds screened, about 2,900 (47%) were called active. So high a share suggests a set chosen from earlier hits. The list shows a part of the results. Unmarked numbers belong to inactive results. No stated cut-off is given here; in the data, active means inhibition above about 50%; inactive means the rest.

experiment: Mycobacterium tuberculosis growth inhibition, primary screen (AID 1259343); conditions: inhibition: at 10 µM, active compounds read high; outcome: 10 uM

Compound	inhibition
COc1ccc(NC2CC(O)C(CO)O2)cc1 (stereo not drawn)	inactive
CCCC(C)Nc1ncnc2sc3c(c12)CCC(C)C3 (stereo not drawn)	84.8% (active)
COc1ccccc1OS(=O)(=O)CCS(=O)(=O)c1ccc(Cl)cc1	33.8%
COc1ccc(F)cc1CN1CCN(c2ncnc3sc4c(c23)CCCC4)CC1	60% (active)
COc1coc(CN2CCCC(CCc3ccccc3C)C2)cc1=O (stereo not drawn)	33.7%
Fc1ccccc1Cc1noc(CN2CCN(c3cccc(C(F)(F)F)c3)CC2)n1	34.2%
CCOC(=O)C(C)Sc1ncnc2c1nnn2Cc1ccc(F)cc1 (stereo not drawn)	64.3% (active)
NC(=O)C1CCN(c2ccc(S(=O)(=O)C(F)(F)F)cc2)C1 (stereo not drawn)	-74.6%
NC(=O)c1c(NC(=O)CC23CC4CC(CC(C4)C2)C3)sc2c1CCC2	70.6% (active)
CC(C)c1cc(=O)[nH]c(-n2nc(-c3cccs3)cc2N)n1	1.53%
Fc1cccc(-n2[nH]nnc2=S)c1	90.8% (active)
CC1(C)C(C(Cl)Cl)C2(Cl)C(Cl)C(Cl)C1(Cl)C2(Cl)Cl (stereo not drawn)	76.2% (active)
c1csc(COc2ccc3c(C4CC4)noc3n2)c1	82.4% (active)
CCCN1CCCc2cc(CCNS(=O)(=O)Cc3cccc(C)c3)ccc21	31.9%
Cc1cnc(NC(=O)C(C)Oc2cccc(Cl)c2)s1 (stereo not drawn)	9.6%
COc1ccc(NC(=O)N2CCCC(C(=O)c3cccc(OC(C)C)c3)C2)cc1OC (stereo not drawn)	19%
Clc1ccc(NN=Cc2ccccn2)cc1Cl	14.1%
CC(C)CCCC(C)Nc1ncnc2sccc12 (stereo not drawn)	60.5% (active)
O=C(C1CC1)N1CCC(NCc2ccc(-c3cccc(Br)c3)s2)CC1	44.8%
S=c1[nH]cnc2sc3c(c12)CCCC3	93.9% (active)
COC(=O)CSCCOc1ccc(OCCSCC(=O)OC)cc1	88.5% (active)
Cc1ccc(-n2c(SCC(=O)N3CCNC3=O)nc3sc4c(c3c2=O)CCC4)c(C)c1	91.2% (active)
Cc1cc(NC(=O)Cc2cc(-c3ccc4c(c3)CC(C)O4)on2)no1 (stereo not drawn)	34.1%

Compound	inhibition
CS(=O)(=O)Nc1c(Cl)c(Cl)c(Cl)c(Cl)c1Cl	84% (active)
O=C(Nc1nc(OCC(F)(F)F)cnc1-c1ccc(Cl)cc1Cl)c1ccco1	64.5% (active)
C=CCSc1nnc(Nc2ccc(Oc3ccccc3)cc2)s1	inactive
c1coc(-c2cc(CSc3nnc(Cc4cccs4)n3C3CC3)no2)c1	-54.4%
Cc1cnc(NC(=O)c2cccc(OC(F)F)c2)s1	-11.7%
CNC(=O)NC(=O)C(C)Sc1nnc(SCC(C)C)s1 (stereo not drawn)	89.7% (active)
O=C(c1ccco1)N1CCCC2(CCCCC2)C1	-18%
COc1cc(=C2C=c3ccccc3=N2)[nH]/c1=C\c1[nH]c(C)cc1C	-5.42%
CN(c1cccc(O)c1)S(=O)(=O)c1ccc2c(c1)OCCCO2	52.4% (active)
S=c1[nH]nc(SCc2cccs2)s1	99.3% (active)
COc1ccc(CC(=O)Nc2cc(C)nn2-c2nc(C)cc(=O)[nH]2)cc1	101% (active)
O=[N+]([O-])c1cnc(Nc2ccc(Cl)cc2)c([N+](=O)[O-])c1	58.3% (active)
C=C(C)CNC(=S)NN=C(C)c1ccc(Cl)s1	102% (active)
C(=Cc1nc2c(ccc3ccccc32)s1)c1ccc2c(c1)OCCO2	36.3%
CC(=O)c1ccc(C(=O)Nc2sc3c(c2-c2nc4ccccc4s2)CCN(C)C3)cc1	83.8% (active)
Cc1ccc(NC(=O)CNC(=O)c2ccccc2)cc1C	-8.08%
CCN(CC)CCN(C(=O)c1ccnn1CC)c1nc2c(C)c(Cl)ccc2s1	38.3%
O=C(Nc1cccc(-c2cscn2)c1)C1CCN(Cc2cccc(-c3ccco3)c2)CC1	86.2% (active)
CNC(=O)C1CCN(C(=O)COc2ccc(Oc3ccc(C)cc3)cc2)CC1	-12.7%
CC(=O)Oc1ccc2c(=O)oc(COc3ccc(C)c(C)c3)nc2c1	60.8% (active)
Fc1c(F)c(F)c(Cn2nnc(-c3ccccc3)n2)c(F)c1F	26.7%
CCCCCCCCc1ccc(CCC(N)(CO)CO)cc1	92% (active)
Cc1c(C2CCN(CCc3ccccc3)CC2)noc1-c1ccc(Cl)cc1	88.1% (active)

Compound	inhibition
O=C(COc1ccc(F)cc1)N1CCOC(COc2cccc(C(F)(F)F)c2)C1 (stereo not drawn)	15.7%
O=C1NC(=S)SC1=Cc1ccccc1OCc1ccccc1	102% (active)
O=[N+]([O-])c1cc(Cl)ccc1Oc1ccc2ccccc2c1	77.2% (active)
Cc1c(C(=O)OCC(C)C)[nH]c2c1C(=O)CCC2	60.5% (active)
CC1NC(=S)N(CCc2nc(C(C)(C)C)cs2)C1=O (stereo not drawn)	12.2%
CC1(C(=O)Nc2nc(-c3ccccc3Cl)cs2)Cc2ccccc2C(=O)O1 (stereo not drawn)	37.1%
COc1ccccc1-c1nnc(SCC(=O)c2ccc3c(c2)OCO3)o1	-33.1%
Cn1cccc1C(=O)NS(=O)(=O)c1ccc(C#N)c(Cl)c1	15%
Cc1cccc2c3c(ccc12)C1=C(C(=O)C3=O)C(C)CO1 (stereo not drawn)	82.3% (active)
CCCCc1ccc(-c2csc(NC(=O)C3(C)CCOCC3)n2)cc1	43.9%
COc1ccc(Cl)cc1C(=O)Nc1cc(C2CC2)nn1-c1nc(C)cc(=O)[nH]1	99.9% (active)
C/C=C/C(=O)Nc1cc(C)nn1-c1nc(C)cc(=O)[nH]1	101% (active)
Nc1ccc(-n2cnc3ccccc32)cc1	90.2% (active)
Cc1cccc(Nc2cc(N3CCN(CCCOc4ccccc4)CC3)ncn2)c1	50.3% (active)
Clc1ccccc1-c1nc2c(NCCc3ccccc3)nccc2[nH]1	60.4% (active)
Cc1ccc(NS(=O)(=O)c2ccc(C)c(F)c2)c(C(=O)O)c1	8.32%
Nc1ccc(Cl)c(-c2nc3cc(Cl)ccc3o2)c1	30%
CCNc1nc(C(=O)N(C)Cc2ccc(Br)o2)cs1	8.37%
Oc1[nH]c2c(Cl)cc(Cl)cc2c1N=Nc1nc2ccccc2o1	101% (active)
CC(C)(C)C1CCc2sc(C(=O)O)cc2C1 (stereo not drawn)	-46.9%
CNc1cccc(-c2ccc(O)cc2)n1	33.6%
Cc1cc(OCCN2CCN(Cc3ccccc3)CC2)ccc1I	88.7% (active)
